Bioassay records (PubChem)
BaF3 parental = parental Ba/F3 cell viability inhibition, counter-screen for JAK2V617F inhibitor project, murine pro-B, CellTiter-Glo luminescence | CellTiter-Glo ATP luminescence | inhibition, % at 5.6 µM | 220,000 compounds, 1.1% hits | AID 1486, 2009;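 active = inhibition above a per-campaign cutoff, the mean inhibition of all tested compounds plus 3 SD, cut at about 27% in these data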;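 also: 0% = DMSO wells and 100% = JAK Inhibitor I control wells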
IEC-6 tox-1 = cytotoxicity in IEC-6 intestinal epithelial cells, primary screen, cytotoxicity control for KLF5 inhibitor project, cell-based, luminescence; AID 1825, 2009; 290,000 compounds, 0.78% hits; IEC-6 cytotoxicity, luminescence viability; inhibition, % at 5 µM;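 also: 0% = plate median of test compound wells and 100% = cytotoxic reference compound wells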
Ba/F3 V617F tox = reduced viability of JAK2V617F-dependent Ba/F3 cells, primary screen, JAK2V617F inhibitor project, cell-based, Ba/F3 EpoR-JAK2V617F, luminescence | AID 1446, 2008 | ATP luminescence | inhibition, % at 5.6 µM | 220,000 compounds, 1.1% hits;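 active = inhibition above the campaign mean plus 3 SD over all tested compounds, cut at about 24% in these data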;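 also: cytokine-independent growth of Ba/F3 cells driven by EpoR plus mutant JAK2; 0% = DMSO-treated cells and 100% = JAK inhibitor I control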
APP transl inh = inhibitors of APP translation via 5'UTR reporter, primary screen, APP 5'UTR luciferase, SH-SY5Y cells | SH-SY5Y APP 5'UTR-luciferase reporter, luminescence | inhibition, % at 2 µM | 190,000 compounds, 0.82% hits;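 active = inhibition above a set limit, derived from the sample mean plus 3 SD, cut at about 45% in these data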
KLF5 inh = KLF5 expression inhibitors, primary screen, DLD-1 cells, luminescence; AID 1700, 2009; DLD-1 KLF5 promoter-luciferase reporter; 290,000 compounds, 0.23% hits; inhibition, % at 5 µM;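 active = inhibition above a per-plate limit of that plate's mean compound inhibition plus 3 SD, cut at about 60% in these data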;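 also: 0% = DMSO wells and 100% = LY294002 at 200 µM; higher means less KLF5 promoter-driven luciferase light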
KLF5 confirm = KLF5 expression inhibitors, confirmation, DLD-1 cells, luminescence; shares compounds with KLF5 inh; DLD-1 KLF5 promoter firefly luciferase reporter; inhibition, % at 4 µM; 610 compounds, 79% hits;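 active = inhibition above a set limit taken from the earlier primary screen, cut at about 63% in these data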;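 also: 0% = DMSO wells and 100% = LY294002 at 200 µM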
IEC-6 tox-2 = cytotoxicity in rat IEC-6 cells, cytotoxicity control for KLF5 inhibitor project, cell-based, luminescence, triplicate; 610 compounds, 56% hits; AID 1905, 2009; shares compounds with KLF5 inh; inhibition, % at 4 µM; IEC-6 rat intestinal cells, viability luminescence; in the data active = inhibition above about 23%;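 also: cells exposed to compounds for 48 hours before viability read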
IEC-6 cytotox cf = cytotoxic compounds in IEC-6 epithelial cells, confirmation, cytotoxicity control, cell-based, luminescence; shares compounds with IEC-6 tox-1; IEC-6 rat intestinal epithelial viability; inhibition, % at 5 µM; 1,900 compounds, 63% hits;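 also: 0% = vehicle and 100% = reference cytotoxic drug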
* = called active by the depositor; . = not tested or not shown. A selection: hits, their analogues and other compounds. The true share with any hit is near 1.9%. Rule as the data show it, unless noted: active = inhibition above about 22%; inactive = the rest.

SMILES	BaF3 parental	IEC-6 tox-1	Ba/F3 V617F tox	APP transl inh	KLF5 inh	KLF5 confirm	IEC-6 tox-2	IEC-6 cytotox cf
O=C(O)CCC(=O)Nc1ccc(C(=O)OC2CCCCC2)cc1	5.4	4.2	2.2	17.4	-19.1	.	.	.
CN(Cc1cnn(C)c1)C(=O)C1CCC(=O)N(C2CCCCCC2)C1 (centres undefined)	.	-2.7	.	.	-4.6	.	.	.
O=C(c1cccs1)N1CCN(c2ccc([N+](=O)[O-])cc2F)CC1	.	4.0	.	.	-0.7	.	.	.
Cc1cccc(N2CCN(C(=O)c3c(-c4ccccc4Cl)noc3C)CC2)c1C	.	73.4*	.	.	77.3*	75.7*	56.5*	55.3*
O=C(CO/N=C/c1ccc(Cl)cc1Cl)NNC(=O)c1ccc(Cl)cc1Cl	-3.8	-5.2	0.8	.	-22.1	.	.	.
COc1ccc(C2=NOC(C(=O)NCc3ccc(F)cc3)C2)cc1OC (centres undefined)	81.5*	88.0*	79.2*	96.2*	85.0*	78.9*	63.1*	58.0*
O=C1NC(=O)/C(=C/c2cccc([N+](=O)[O-])c2)N1	0.4	-6.3	-1.5	.	-16.1	.	.	.
CC1=Nc2cc(C(=O)NCCCN3CCOCC3)ccc2Sc2c(C)ccc(C)c21	.	18.5	.	.	-7.5	.	.	.
COc1cc(/C=C/c2ccc3cccc(O)c3n2)cc(OC)c1OC	.	30.4*	.	.	-0.2	.	.	3.8
O=C(Sc1cccc2cccnc12)c1ccccc1Br	.	102.0*	.	.	62.2*	16.9	100.0*	98.8*
C#CCOc1ccc(C2C3=C(COC3=O)Nc3cc4c(cc32)OCO4)cc1OC (centres undefined)	95.1*	94.9*	94.0*	94.6*	78.9*	88.1*	82.7*	84.4*
Cc1ccc(C(=O)N/N=C/c2c(O)ccc3ccccc23)cn1	.	38.7*	.	.	93.9*	84.9*	14.9	32.7*
CCCCN1/C(=C/c2cccc[n+]2C)Sc2cc(NC(C)=O)ccc21	.	-4.0	.	.	-25.5	.	.	.
O=C(N/N=C\c1c(O)ccc2ccccc12)c1cncc(Br)c1	.	95.3*	.	.	69.6*	85.5*	56.0*	65.2*
CCN(CC)CCCNc1oc(/C=C/c2ccccc2)nc1C#N	2.6	3.0	-3.8	.	-28.7	.	.	.
COc1ccc(CC(=O)NCc2ccc(-n3cccc3)cc2)cc1OC	.	75.6*	.	.	70.9*	71.6*	59.9*	58.0*
CC1=CC(=C2C(=O)c3ccccc3C2=O)C=C(C)N1C	8.8	-0.9	2.9	-48.3	-124.5	.	.	.
O=C(Nc1nc2ccccc2s1)c1ccc2c(c1)S(=O)(=O)c1ccccc1C2=O	0.8	-0.1	3.6	4.6	-20.6	.	.	.
O=C(CSc1nnc(-c2ccccc2)o1)Nc1ccccc1F	31.8*	28.9*	26.2*	-107.5	72.3*	-54.5	-5.9	-3.5
C=CS(=O)(=O)c1ccc(Oc2ccc(S(=O)(=O)C=C)cc2)cc1	67.8*	75.7*	84.0*	90.5*	76.8*	46.8	37.6*	.
O=C(N/N=C/c1cc(O)ccc1Br)c1cccnc1	.	66.0*	.	.	80.2*	90.0*	16.8	18.4
Cc1nn(-c2ccccc2)c(N)c1N=Nc1ccccc1	6.5	1.2	1.9	-156.3	-152.8	.	.	.
COc1ccc(CCNc2nnc(Sc3nnnn3-c3ccccc3)s2)cc1OC	96.3*	92.6*	93.4*	93.9*	65.0*	80.5*	70.4*	77.0*
COc1cccc(N2CCN(C(=O)c3ccc(CS(=O)c4ccccc4C)o3)CC2)c1 (centres undefined)	.	78.5*	.	.	67.9*	74.7*	63.8*	57.5*
CCN(c1cccc(C)c1)S(=O)(=O)c1ccc(-c2cc(C)no2)s1	.	66.7*	.	.	72.0*	59.4	37.2*	37.0*
COc1cc(-c2nc3n(n2)C(c2ccncc2)C2=C(CCCC2=O)N3)cc(OC)c1OC (centres undefined)	0.3	5.1	-0.2	2.4	-4.4	.	.	.
